# ATXN2 expr inh = reduces ATXN2 reporter expression in HEK-293 cells; 360,000 compounds, 0.72% hits; AID 1745845; HEK-293 ATXN2-luciferase reporter, luminescence, 24 h; Potency, µM (top dose mostly 57 µM), for inactives: at the highest dose activity change, negative = inhibition, hits mostly inhibitors; further: on the % scale 0 is the no-effect control and ±100 the full control effect; nearly all actives have a fitted effect of over 55% in size
#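 qHTS (up to 57 uM final) was run with 24 h compound exposure of reporter cells at 37 °C. Each well was multiplexed: SteadyGlo luminescence measured ATXN2-luciferase expression after a fluorogenic Gly-Phe-AFC viability readout (25 uM final).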
# ATXN viability = viability counter-screen for ATXN expression inhibitors. Potency, µM (series often up to 56.7 µM), usual class: cytotoxic. 400,000 compounds, 0.49% hits. AID 651635. S2 cells (HEK-293 line with an ATXN2-luciferase reporter) viability, CellTiter-Fluor protease fluorescence, 24 h; further: nearly all actives have a fitted effect of over 40% in size
# HT1080NT lethal = kills 2HG-producing HT-1080-NT fibrosarcoma cells; Potency, µM (titrated, usually from 46.1 µM), inactives show top-dose activity, negative = less viability, hits mostly cytotoxic; 360,000 compounds, 1.6% hits; HT-1080-NT fibrosarcoma viability, CellTiter-Glo ATP luminescence, 48 h;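 further: NT is the 2HG producing partner of a matched IDH1 knockdown line; 0% = DMSO-treated cells and -100% = media-only wells without cells; nearly all actives have a fitted effect of over 55% in size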
#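 HT-1080-NT; 750 cells/well; 5% FBS RPMI; 48 h compound, 37 degrees C; CellTiter-Glo luminescence; curve fitting and curve-class assignment.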
# TGFb SMAD3 inh = blocks TGF-b signaling | HepG2 CAGA-GFP TGF-b/SMAD3 reporter, GFP fluorescence, 18 h; TGF-beta stimulated, 500 pg/mL final | Potency, µM (titrated, usually from 46.1 µM), inactives show at the highest dose activity, negative = inhibition, usual class: inhibitors | AID 588855 | 410,000 compounds, 1.2% hits; further: on the % scale 0 is the no-effect control and ±100 the full control effect; nearly all actives have a fitted effect of over 65% in size
#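 HEPG2 CAGA-GFP, 1000 cells/well; 2 h settle, 37 C; cpd via pin tool; TGF-b 500 pg/mL final; 18 h, 37 C; GFP imaging ex488/em500-530; %Activity normalised to -TGF-b and +DMSO controls; CRC fit, curve class.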
# HepG2 tox = HepG2 cytotoxicity, counter-screen for TGF-b inhibitors; 410,000 compounds, 0.76% hits; HepG2 CAGA-GFP viability, ATP luminescence, 18 h; Potency, µM (doses to about 46.1 µM), without a hit: top-dose activity change, negative = cytotoxicity, hits mostly cytotoxic
#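 CellTiter-Glo luminescence gave cytotoxicity after 18 hours at 37 degrees C. The cells were HepG2 CAGA-GFP in 1% FBS DMEM, stimulated with 500 pg/mL TGF-beta after compound addition. %Activity was normalised to no-cell wells (complete cell-killing) and DMSO (no toxicity), and curves were fitted and classified.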
# HT1080 IDH1KD tx = kills HT-1080 cells with IDH1 knockdown | HT-1080 IDH1 knockdown viability, ATP luminescence, 48 h | Potency, µM (titrated, usually from 46.1 µM), without a hit: top-dose activity, negative = toxicity, usual class: cytotoxic | 360,000 compounds, 2% hits;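 further: 0% = DMSO wells and -100% = cell-free medium wells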
#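 IDH1KD HT-1080 cells, 750/well, RPMI + 5% FBS; compound pinned after 2 h settling; 48 h, 37 °C; CellTiter-Glo luminescence; % activity normalised to DMSO and no-cell wells; curves fitted, classed by r2 and efficacy.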
# * = called active by the depositor; i = inactive; ? = inconclusive; · = not tested or not shown; [ ] = another dose, or the depositor's remark. This is a sample that favours compounds with a hit; in the whole collection about 3.8% have one here. The call rests on the fitted dose curve; in most records, active means well fitted curve in the direction sought with a large enough effect; inconclusive means small, poorly fitted or top-dose-only effect, or another doubt; inactive means no such curve, though single readings can be large; an effect the other way counts as inactive or inconclusive. Potency means the concentration at half of the fitted maximal effect.
SMILES,ATXN2 expr inh,ATXN viability,HT1080NT lethal,TGFb SMAD3 inh,HepG2 tox,HT1080 IDH1KD tx
Oc1ccc(CN2CCc3ccccc3C2)c2cccnc12,?,·,12µM*,?,-63%,13µM*
C=CCOCCN(C)C1=NS(=O)(=O)c2cc([N+](=O)[O-])ccc21,-36%,i,-1%,?,14µM*,?
Cc1cccc(C)c1NC(=O)c1cc(S(=O)(=O)N2CCc3ccccc3C2)ccc1F,-21%,i,·,-19%,-15%,·
O=C(CN(c1cccc(C(F)(F)F)c1)S(=O)(=O)c1ccccc1)Nc1cccc(Cl)c1,?,?,·,?,-52%,·
CCCc1c(-c2cccc(Br)c2)ncn1Cc1ccccc1OC,-38%,?,?,·,·,?
CN(C)c1nc(N)nc(-c2cccnc2)n1,2%,i,19%,2%,33%,10%
Cc1[nH]n(-c2ccc([N+](=O)[O-])cc2)c(=O)c1C=NCCc1c[nH]c2ccccc12,-15%,i,?,11%,-40%,?
CCCCn1c(SCC(=O)Nc2cc(NC(=O)c3ccco3)ccc2C)nc2ccccc2c1=O,?,?,?,-3%,-11%,11µM*
O=[N+]([O-])c1cc(S(=O)(=O)C(F)(F)F)ccc1Sc1nc2ccccc2s1,?,?,23µM*,?,18µM*,?
CCOC(=O)c1cc2c(=Cc3ccc(N(C)C)cc3)c3ccccc3n2[n+]1C,?,·,?,?,-39%,8.2µM*
CCOc1ccc(NC(=O)C[n+]2ccc(N(C)C)cc2)cc1,-1%,i,4%,4%,0%,?
CCc1ccc(/C=N/NC(=O)c2cc(C3CC3)nc3ccccc23)s1,-20%,?,?,-7%,-23%,1.8µM*
COc1ccc(C)cc1NC(=O)c1nnn(Cc2cccc(F)c2)c1N,?,?,?,-13%,14%,4.1µM*
COc1ccccc1C(=O)N[C@@H]1c2ccccc2C2(CCN(Cc3cnn(C)c3C)CC2)[C@H]1O,·,i,·,·,·,·
CCOC(=O)CC(NC(=O)CCc1c(C)nc2c(-c3ccccc3)c(C)nn2c1C)c1ccc(C)cc1 (stereo not given),?,i,·,10µM*,1%,·
CCN1CCCC1CNC(=O)c1cnn(-c2nccc(-c3ccc(C)o3)n2)c1C1CC1 (stereo not given),·,i,·,·,·,·
Cc1nc(-c2ccc(C(=O)Nc3ccccc3F)cc2)cs1,-3%[11.3 µM],i,12µM*,3%,-61%,21µM*
COc1ccccc1-c1nnc(Sc2nc([N+](=O)[O-])nn2C)o1,10µM*,·,13µM*,-4%,2%,4µM*
CC1(C)OC(=O)C2(Cc3ccccc3N3CCCC32)C(=O)O1 (stereo not given),·,·,·,-6%,-17%,·
COc1ccc(-c2sc(N)nc2-c2ccccc2)cc1,·,·,·,-6%,-22%,·
COc1cccc(C2=CC(c3ccc(OC)c(OC)c3OC)n3nnnc3N2)c1 (stereo not given),-8%,i,1%,-11%,-1%,1%
COc1ccc(/C=C2\CN(Cc3ccccc3)C/C(=C\c3ccc(OC)c(O)c3)C2=O)cc1O,4µM*,?,?,5µM*,-64%,2.3µM*
COc1ccc(OC)c(C(C[N+](=O)[O-])c2c(C)cc3ccccn23)c1 (stereo not given),?,?,23µM*,-4%,-21%,18µM*
COc1cc2nc(N3CCCC(O)C3)c(CNCc3ccccc3C(F)(F)F)cc2c(OC)c1OC (stereo not given),·,i,·,·,·,·
Cc1ccc(Nc2nnc(-c3ccc(C)c(S(=O)(=O)N4CCOCC4)c3)c3ccccc23)c(C)c1,·,·,·,16%,2%,·
SMILES,ATXN2 expr inh,ATXN viability,HT1080NT lethal,TGFb SMAD3 inh,HepG2 tox,HT1080 IDH1KD tx
O=C(NC(NC(=S)Nc1ccccc1)C(Cl)(Cl)Cl)c1cccc(Cl)c1 (stereo not given),?,i,?,4.5µM*,13µM*,?
CC1CCN(Cc2c(C(=O)N/N=C/c3ccc(C(F)(F)F)cc3)nnn2-c2nonc2N)CC1,-7%,i,?,?,-53%,26µM*
Cc1cc(C(=O)NCc2nc(-c3cccc(NC(=O)c4ccccc4)c3)oc2C)nc(C)n1,·,i,·,·,·,·
O=C(OCCN1C(=O)c2cccc3c(N4CCOCC4)ccc(c23)C1=O)c1ccccc1Cl,?,·,-23%,70%,-12%,?
CO[C@H]1C[C@@H]2CC[C@@H](C)[C@@](O)(O2)C(=O)C(=O)N2CCCC[C@H]2C(=O)O[C@H]([C@H](C)C[C@@H]2CC[C@@H](O)[C@H](OC)C2)CC(=O)[C@H](C)/C=C(/C)[C@@H](O)[C@@H](OC)C(=O)[C@H](C)C[C@H](C)C=C/C=C\C=C/1C,·,·,·,4.5µM*,-28%,·
C=C1C(=O)[C@]23C[C@H]1CC[C@H]2[C@]1(C)[C@@H](O)CC[C@@](C)(C(=O)O)[C@H]1C[C@@H]3O,?,·,?,8.9µM*,-89%,?
Cc1ccnc2ccc(I)cc12,·,·,·,-1%,4%,·
CCN1CCN(c2ccc(Nc3cc(N(C)C(=O)Nc4c(Cl)c(OC)cc(OC)c4Cl)ncn3)cc2)CC1,-29%,·,·,·,·,·
CCOc1ccc(OCC)c(NC(=O)c2nnn(CC(=O)Nc3cc(Cl)ccc3OC)c2N)c1,?,10µM*,·,?,-6%,·
O=C(CSc1nnc(Cc2ccccc2)o1)N1CCc2ccccc21,-8%,i,-8%,?,6%,-23%
O=C(Nc1ccccc1)Nc1cc(Cl)cc(Cl)c1,?,?,16µM*,16µM*,-82%,15µM*
CCCc1nc2ccc(C)cn2c1Cc1ccccc1,0%,·,0%,-14%,-17%,-13%
CN1CCN(c2nc3cc(C(F)(F)F)ccc3n3cccc23)CC1,-28%,?,?,52%,-6%,23µM*
CCOc1ccc(C(=O)NCCn2cc(SCC(=O)NCCc3ccc(OC)c(OC)c3)c3ccccc32)cc1,-3%,?,·,?,-16%,·
O=C(NNC(=S)NC(=O)C12CC3CC(CC(C3)C1)C2)c1ccncc1,-18%,i,13µM*,-6%,-18%,7.9µM*
COc1ccccc1CN1CCC(CNS(=O)(=O)c2cc(-c3onc(C)c3C)ccc2OC)CC1,-36%,i,18µM*,?,-16%,18µM*
COc1ccccc1NC(=O)N1CC(=O)Nc2sc3c(c2C1c1ccccc1)CCCC3 (stereo not given),·,·,·,9%,-21%,·
Cn1cc([N+](=O)[O-])c(C(=O)Nc2ccc(C(=O)N3CCCCC3)cc2)n1,15%,i,?,?,8.9µM*,23µM*
